Rab9 promoter act: activates the Rab9 promoter | 320,000 compounds, 2.8% hits | Huh7 Rab9 promoter-luciferase reporter, luminescence, 24 h | Potency, µM (top dose mostly 9.22 µM), for inactives: top-dose activation, negative = inhibition, usual class: activators; further: % of control where 0% means no effect; nearly all actives have a fitted effect of over 60% in size
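Huh7 cells stably carrying a Rab9 promoter-luciferase reporter, 1500 cells per well in OP-MEM I with 10% FBS, treated with compound 24 hours at 37C. Luciferase activity read by luminescence after 10 minutes with Amplite reagent.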
ELG1 genotox: genotoxicity induction in ELG1-luciferase HEK293T cells | HEK293T ELG1-luciferase reporter, luminescence, 16 h | Potency, µM (titrated, usually from 46 µM), inactives show at the highest dose activity change, positive = activation, actives largely listed as activators | 330,000 compounds, 1.3% hits; further: % of control where 0% means no effect; nearly all actives have a fitted effect of over 60% in size
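Luminescence read-out: rising ELG1-luciferase signal, reflecting elevated ELG1 protein under genetic stress, flags genotoxic compounds. Cells were treated for 16 hr at 37 °C before ONE-Glo detection.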
SMN2 splice up: SMN2 splice variant enhancement; HEK293 SMN2-luciferase splicing reporter, luminescence, 30-36 h; Potency, µM (top dose mostly 46.1 µM), for inactives: at the top dose activity change, positive = activation, usual class: activators; 210,000 compounds, 2.8% hits; AID 1458; further: % of control where 0% means no effect; nearly all actives have a fitted effect of over 55% in size
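HEK293 cells carry an SMN2 minigene-luciferase reporter in which exon 7 inclusion puts luciferase in frame. Cells were seeded at 2000 cells/well, attached for 10-12 hours, then exposed to compounds for 30-36 hours at 37C before ONE-Glo luminescence.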
NPC1 promoter act: activators of NPC1 promoter; Huh7 NPC1 promoter luciferase reporter, 24 h; Potency, µM (highest dose often 9.22 µM), for inactives: at the top dose activation, actives largely listed as activators; 320,000 compounds, 2.4% hits; further: % of control where 0% means no effect; nearly all actives have a fitted effect of over 60% in size
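Huh7 cells stably carrying NPC1 promoter–luciferase, plated in Opti-MEM with 10% FBS for 2 h, were exposed to compound in DMSO for 24 h at 37 °C; luciferase reagent was added for 10 min and luminescence read.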
FLuc modulator: counter-screen for miR-21 project: firefly luciferase inhibitors or activators; P08659; purified FLuc, Km substrates, luminescence inhibition; Potency, µM (highest dose often 57.5 µM), for the others: top-dose activity change, negative = inhibition, most hits filed as inhibitors; 360,000 compounds, 6.9% hits;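 further: plate controls were vehicle for no effect and reference inhibitor for full effect; nearly all actives have a fitted effect of over 55% in size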
Target sequence (P08659 whole entry, looked up): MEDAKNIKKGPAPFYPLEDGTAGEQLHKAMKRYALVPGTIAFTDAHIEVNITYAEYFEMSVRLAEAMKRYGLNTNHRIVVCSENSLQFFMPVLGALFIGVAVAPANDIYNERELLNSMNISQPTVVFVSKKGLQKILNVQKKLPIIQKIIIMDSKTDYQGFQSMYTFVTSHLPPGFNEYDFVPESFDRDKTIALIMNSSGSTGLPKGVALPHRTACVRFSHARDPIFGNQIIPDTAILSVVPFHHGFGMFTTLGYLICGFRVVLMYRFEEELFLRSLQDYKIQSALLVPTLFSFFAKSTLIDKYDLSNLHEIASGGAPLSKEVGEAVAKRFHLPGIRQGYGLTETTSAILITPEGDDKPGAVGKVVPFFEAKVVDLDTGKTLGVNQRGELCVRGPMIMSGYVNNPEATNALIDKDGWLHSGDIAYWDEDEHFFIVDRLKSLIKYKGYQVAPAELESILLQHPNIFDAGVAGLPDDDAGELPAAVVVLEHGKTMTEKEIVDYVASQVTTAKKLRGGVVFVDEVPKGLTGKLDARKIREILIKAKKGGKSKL
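Purified P. pyralis luciferase (10nM final) with 10uM D-luciferin and 10uM ATP (Km levels) in 50mM Tris acetate pH 7.5, 10mM Mg acetate, 0.01% Tween-20, 0.05% BSA; qHTS 6-point titration, ~60 µM downward; luminescence read.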
ELG1 repair inh: ELG1-dependent DNA repair inhibition; HEK293T ELG1-luciferase reporter, luminescence, 16 h; DNA damage induced by 5-fluorouridine; Potency, µM (top dose mostly 46.1 µM), without a hit: at the top dose activity change, negative = inhibition, hits mostly inhibitors; 330,000 compounds, 2.3% hits; further: on the % scale 0 is the no-effect control and ±100 the full control effect; nearly all actives have a fitted effect of over 55% in size
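Luminescence from the luciferase reporter, measured 30 min after ONE-Glo reagent at room temperature, was the read-out. Beforehand, 2,000 cells per well were exposed for 16 hr at 37 °C to 5-fluorouridine together with compound or vehicle.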
Numbers without * were called inactive; ? = inconclusive; . = not tested or not shown. Most compounds without a hit are left out; they make up all but 9.2% or so of the library. The call rests on the fitted dose curve; in most records, active means well fitted curve in the direction sought with a large enough effect; inconclusive means small, poorly fitted or top-dose-only effect, or another doubt; inactive means no such curve, though single readings can be large; an effect the other way counts as inactive or inconclusive. Potency means the concentration at half of the fitted maximal effect.

SMILES	Rab9 promoter act	ELG1 genotox	SMN2 splice up	NPC1 promoter act	FLuc modulator	ELG1 repair inh
N/C(=N\OC(=O)c1cccnc1)c1ccc(Cl)cc1Cl	?	?	13%	12%	?	?
Cc1cc(NC(=O)c2ccccc2F)ccc1-c1nc2ccccc2s1	.	.	.	.	0.67µM*	.
O=C(C1CCN(c2ccc(N3CCOCC3)nn2)CC1)N1CCN(c2ccc(F)cc2)CC1	-3%	-4%	-35%	-1%	3%	16µM*
Cc1noc(C)c1-c1nc(CS(=O)(=O)c2ccc(F)cc2)no1	1%	0%	.	1%	-1%	16%
CC1=CC(=C2C(=O)c3ccccc3C2=O)C=C(C)N1C	2.5µM*	?	7%	2.5µM*	12µM*	?
Cn1c(/C(C#N)=C/c2ccc(C(F)(F)F)cc2)nc2ccccc21	.	.	-10%	.	6.7µM*	.
FC(F)(F)c1ccc(-c2nnc(-c3cccnc3)o2)cc1	16%	?	.	?	-18%	?
CCc1cc(C)cc(OCCOc2ccccc2/C=N/NC(C)=O)c1	0%	-6%	.	1%	0%	-19%
O=C(Nc1cccnc1)c1cc(-c2ccco2)on1	0%	0%	-3%	0%	6µM*	-1%
CCC(CC)C(=O)Nc1nnc(SCC(=O)NC2CC2)s1	-1%	15%	.	-4%	1%	12%
O=C(COc1ccc(Cl)cc1Cl)N1CCCCCC1	5%	13%	-3%	5%	?	?
COc1ccc(-c2cc3nc(-c4ccccc4)cc(N4CCCC(O)C4)n3n2)cc1 (stereo unspecified)	-4%	-7%	.	0%	-6%	16µM*
O=C(Nc1cccc(S(=O)(=O)N2CCCCC2)c1)c1ccc(OCC2CCCO2)cc1 (stereo unspecified)	4%	-18%	-67%	-5%	15µM*	13µM*
COc1ccc2oc3ccccc3c(=O)c2c1	0%	-7%	.	-3%	3%	-11%
CCC(=O)NC(c1ccc(C)cc1)c1cc([N+](=O)[O-])c2cccnc2c1O (stereo unspecified)	-5%	1%	-102%	-5%	9%	-18%
CCc1ccc2oc(-c3cccc(NC(=O)c4ccc(-c5cccc([N+](=O)[O-])c5)o4)c3)nc2c1	.	.	?	.	2.7µM*	.
CC(/C=C1\SC(=S)N(CC(=O)O)C1=O)=C\c1ccccc1	21%	16%	.	?	17µM*	?
CCCCCN(C(=O)CSc1n[nH]c(-c2ccc(C)cc2)n1)c1c(N)n(CCCC)c(=O)[nH]c1=O	23%	9%	.	0%	2.7µM*	?
Cc1ccc(S(=O)(=O)n2c(C)nc3ccccc32)cc1	3%	2%	.	-6%	2%	-1%
Cc1cc(N)n(-c2nc3ccccc3s2)n1	-11%	-13%	.	-10%	-2%	4%

Assay outcomes deposited in PubChem BioAssay by National Center for Advancing Translational Sciences (NCATS).
